Data on 15 targets can be found in the supplement of paper PMC12067093, “Discovery and optimisation of a covalent ligand for TRIM25 and its application to targeted protein ubiquitination” (Chemical Science, 2025).

Compound in this experiment: Cc1cc(ccc1-c1ccccc1)C(=O)N1CCCN(CC1)C(=O)CCl [compound 10]
Kind of experiment: probe-labelled cysteine peptide fold change vs DMSO (competition) (log2 fold change); higher = less target engagement (more negative = stronger competition). As to conditions: THP-1, incubation time: 4 h.

Of roughly 21,000 targets only a part is listed; those with the largest changes were picked by preference.
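Also: competitive profiling in live THP-1 cells: cysteine peptides tagged with an iodoacetamide desthiobiotin (IA-DTB) probe, intensity after compound treatment relative to DMSO-treated cells.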

Chain of UniProt P52429 (P52429 whole entry, looked up): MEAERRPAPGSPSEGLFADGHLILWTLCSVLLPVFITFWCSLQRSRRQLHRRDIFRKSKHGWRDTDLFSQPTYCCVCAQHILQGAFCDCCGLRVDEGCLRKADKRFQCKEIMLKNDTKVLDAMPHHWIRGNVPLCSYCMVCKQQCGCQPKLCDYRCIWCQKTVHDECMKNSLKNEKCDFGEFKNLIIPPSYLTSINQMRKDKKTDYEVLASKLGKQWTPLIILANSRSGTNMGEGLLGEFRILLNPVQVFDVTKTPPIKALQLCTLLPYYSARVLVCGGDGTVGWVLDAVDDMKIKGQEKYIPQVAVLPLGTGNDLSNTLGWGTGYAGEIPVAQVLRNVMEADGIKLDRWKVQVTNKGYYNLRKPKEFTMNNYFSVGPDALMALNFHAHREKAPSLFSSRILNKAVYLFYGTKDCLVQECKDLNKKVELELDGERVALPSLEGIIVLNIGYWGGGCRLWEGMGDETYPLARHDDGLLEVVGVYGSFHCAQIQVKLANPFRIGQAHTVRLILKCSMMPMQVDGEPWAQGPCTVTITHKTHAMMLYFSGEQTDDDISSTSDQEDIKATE
Chain of UniProt O60716 (O60716 whole entry, looked up): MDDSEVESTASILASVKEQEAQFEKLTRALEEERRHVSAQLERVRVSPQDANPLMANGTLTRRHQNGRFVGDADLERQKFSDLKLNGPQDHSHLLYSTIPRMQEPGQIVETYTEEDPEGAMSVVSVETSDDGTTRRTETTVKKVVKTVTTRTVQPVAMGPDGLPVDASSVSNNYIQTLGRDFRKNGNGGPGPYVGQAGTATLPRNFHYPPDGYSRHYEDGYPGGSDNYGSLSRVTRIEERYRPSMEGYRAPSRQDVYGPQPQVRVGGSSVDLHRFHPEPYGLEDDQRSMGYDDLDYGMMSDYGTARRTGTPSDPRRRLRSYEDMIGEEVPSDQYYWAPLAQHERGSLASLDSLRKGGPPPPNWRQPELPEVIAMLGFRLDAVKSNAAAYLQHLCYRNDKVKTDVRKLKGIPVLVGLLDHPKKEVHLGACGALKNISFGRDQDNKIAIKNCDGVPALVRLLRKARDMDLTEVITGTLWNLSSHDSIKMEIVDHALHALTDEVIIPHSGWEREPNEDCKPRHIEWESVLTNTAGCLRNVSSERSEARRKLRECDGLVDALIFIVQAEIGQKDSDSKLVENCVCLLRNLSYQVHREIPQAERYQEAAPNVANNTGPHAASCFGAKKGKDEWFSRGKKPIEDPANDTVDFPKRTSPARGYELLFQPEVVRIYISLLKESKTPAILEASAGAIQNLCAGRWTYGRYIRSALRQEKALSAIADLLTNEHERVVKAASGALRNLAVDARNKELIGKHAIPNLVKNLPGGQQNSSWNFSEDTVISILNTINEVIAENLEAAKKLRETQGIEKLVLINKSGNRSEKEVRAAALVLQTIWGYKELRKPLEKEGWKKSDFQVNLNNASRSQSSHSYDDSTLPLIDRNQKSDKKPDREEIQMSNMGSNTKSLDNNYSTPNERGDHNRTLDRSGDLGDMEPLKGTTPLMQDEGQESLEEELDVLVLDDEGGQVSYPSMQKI
Chain of UniProt O95628 (O95628 whole entry, looked up): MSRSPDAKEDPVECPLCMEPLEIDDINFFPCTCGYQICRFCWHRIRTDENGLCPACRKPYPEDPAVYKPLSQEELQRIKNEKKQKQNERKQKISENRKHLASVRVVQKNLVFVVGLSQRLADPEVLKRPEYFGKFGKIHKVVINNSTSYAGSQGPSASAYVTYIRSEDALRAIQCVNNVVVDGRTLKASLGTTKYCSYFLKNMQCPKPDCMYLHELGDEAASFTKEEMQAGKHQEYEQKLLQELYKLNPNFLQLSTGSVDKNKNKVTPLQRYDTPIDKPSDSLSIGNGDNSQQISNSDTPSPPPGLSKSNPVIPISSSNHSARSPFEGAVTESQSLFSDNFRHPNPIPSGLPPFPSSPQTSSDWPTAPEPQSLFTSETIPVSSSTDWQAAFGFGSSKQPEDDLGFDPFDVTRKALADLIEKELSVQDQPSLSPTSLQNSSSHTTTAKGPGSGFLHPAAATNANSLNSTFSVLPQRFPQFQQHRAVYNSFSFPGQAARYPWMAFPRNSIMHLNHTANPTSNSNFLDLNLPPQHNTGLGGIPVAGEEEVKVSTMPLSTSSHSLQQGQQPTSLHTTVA
Chain of UniProt Q8IWT3 (Q8IWT3 whole entry, looked up): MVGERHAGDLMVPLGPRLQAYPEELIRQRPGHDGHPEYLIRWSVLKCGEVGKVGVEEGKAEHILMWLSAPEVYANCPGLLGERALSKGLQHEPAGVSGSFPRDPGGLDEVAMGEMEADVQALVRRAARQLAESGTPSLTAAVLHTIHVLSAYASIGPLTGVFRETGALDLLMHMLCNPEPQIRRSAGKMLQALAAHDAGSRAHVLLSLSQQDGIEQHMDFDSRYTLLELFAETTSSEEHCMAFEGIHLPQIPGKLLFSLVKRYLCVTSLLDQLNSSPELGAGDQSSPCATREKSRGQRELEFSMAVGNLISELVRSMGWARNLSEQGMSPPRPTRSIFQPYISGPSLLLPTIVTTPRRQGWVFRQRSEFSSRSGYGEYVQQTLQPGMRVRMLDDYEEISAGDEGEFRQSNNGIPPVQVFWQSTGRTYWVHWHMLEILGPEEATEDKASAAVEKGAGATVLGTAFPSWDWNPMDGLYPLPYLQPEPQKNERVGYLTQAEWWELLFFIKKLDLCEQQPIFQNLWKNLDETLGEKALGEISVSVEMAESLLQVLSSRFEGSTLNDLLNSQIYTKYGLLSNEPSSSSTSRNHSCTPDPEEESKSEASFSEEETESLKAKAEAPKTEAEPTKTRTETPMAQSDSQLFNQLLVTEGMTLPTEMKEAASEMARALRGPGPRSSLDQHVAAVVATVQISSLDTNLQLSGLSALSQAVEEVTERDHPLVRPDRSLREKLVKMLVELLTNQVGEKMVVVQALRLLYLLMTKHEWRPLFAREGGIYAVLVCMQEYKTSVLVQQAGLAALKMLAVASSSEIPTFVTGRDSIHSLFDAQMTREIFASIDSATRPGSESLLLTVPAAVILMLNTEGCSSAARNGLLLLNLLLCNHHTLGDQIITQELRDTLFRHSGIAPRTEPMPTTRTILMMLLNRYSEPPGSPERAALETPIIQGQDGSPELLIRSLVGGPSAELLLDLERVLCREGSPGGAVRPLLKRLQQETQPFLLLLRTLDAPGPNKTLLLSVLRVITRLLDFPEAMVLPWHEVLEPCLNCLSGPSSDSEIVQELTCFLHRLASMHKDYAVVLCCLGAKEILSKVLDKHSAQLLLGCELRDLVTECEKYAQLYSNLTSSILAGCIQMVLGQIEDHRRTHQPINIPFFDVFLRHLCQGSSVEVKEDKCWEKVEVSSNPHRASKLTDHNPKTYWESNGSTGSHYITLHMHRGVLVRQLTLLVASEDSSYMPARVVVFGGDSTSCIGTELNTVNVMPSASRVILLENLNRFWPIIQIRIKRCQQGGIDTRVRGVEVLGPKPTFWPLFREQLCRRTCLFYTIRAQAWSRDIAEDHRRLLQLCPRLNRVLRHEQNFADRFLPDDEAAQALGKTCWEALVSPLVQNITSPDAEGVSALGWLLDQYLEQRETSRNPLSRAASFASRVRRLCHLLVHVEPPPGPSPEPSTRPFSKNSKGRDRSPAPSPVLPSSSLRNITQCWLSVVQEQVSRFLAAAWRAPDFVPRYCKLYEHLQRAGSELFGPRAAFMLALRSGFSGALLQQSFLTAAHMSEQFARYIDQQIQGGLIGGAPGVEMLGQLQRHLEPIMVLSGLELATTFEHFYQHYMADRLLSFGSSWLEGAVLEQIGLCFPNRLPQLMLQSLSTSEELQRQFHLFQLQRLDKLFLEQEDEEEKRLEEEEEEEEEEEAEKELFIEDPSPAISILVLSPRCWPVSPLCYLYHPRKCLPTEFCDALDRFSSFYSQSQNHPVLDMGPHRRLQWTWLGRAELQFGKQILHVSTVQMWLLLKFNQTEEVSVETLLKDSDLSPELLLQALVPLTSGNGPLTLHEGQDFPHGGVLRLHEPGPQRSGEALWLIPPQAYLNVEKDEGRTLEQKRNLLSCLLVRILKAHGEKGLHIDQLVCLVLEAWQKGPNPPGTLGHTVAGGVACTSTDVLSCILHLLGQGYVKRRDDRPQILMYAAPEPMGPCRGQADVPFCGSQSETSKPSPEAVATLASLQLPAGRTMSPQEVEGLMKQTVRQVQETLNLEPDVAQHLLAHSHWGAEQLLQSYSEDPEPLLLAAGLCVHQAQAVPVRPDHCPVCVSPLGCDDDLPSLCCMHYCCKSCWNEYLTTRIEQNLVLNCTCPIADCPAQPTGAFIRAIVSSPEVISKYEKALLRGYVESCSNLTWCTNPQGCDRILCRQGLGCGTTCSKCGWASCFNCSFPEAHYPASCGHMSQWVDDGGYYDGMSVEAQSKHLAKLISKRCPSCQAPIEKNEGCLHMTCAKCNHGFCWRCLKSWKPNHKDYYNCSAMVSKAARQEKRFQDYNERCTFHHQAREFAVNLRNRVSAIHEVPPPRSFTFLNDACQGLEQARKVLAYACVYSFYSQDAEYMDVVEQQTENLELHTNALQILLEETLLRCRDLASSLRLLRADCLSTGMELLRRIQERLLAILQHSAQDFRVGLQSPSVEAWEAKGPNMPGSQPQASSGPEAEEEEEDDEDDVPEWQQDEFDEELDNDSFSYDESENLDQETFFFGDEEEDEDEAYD
Chain of UniProt Q08257 (Q08257 whole entry, looked up): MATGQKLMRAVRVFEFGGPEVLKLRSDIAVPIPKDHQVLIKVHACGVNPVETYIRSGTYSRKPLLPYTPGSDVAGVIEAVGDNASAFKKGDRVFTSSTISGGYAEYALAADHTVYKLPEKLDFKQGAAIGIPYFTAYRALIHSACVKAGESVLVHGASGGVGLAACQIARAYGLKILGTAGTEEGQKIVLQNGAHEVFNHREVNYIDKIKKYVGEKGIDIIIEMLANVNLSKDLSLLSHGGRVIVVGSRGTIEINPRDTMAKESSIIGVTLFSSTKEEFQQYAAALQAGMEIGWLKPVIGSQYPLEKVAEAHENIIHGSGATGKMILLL

On to “DCXR_Q7Z4W1_58_ECPGIEPVCVDLGDWEATER (UniProt Q7Z4W1)”, for which the “probe-labelled cysteine peptide fold change” value by setting is: (10 µM) 0.125; (50 µM) 0.231.

Consider “CNN2_Q99439_215_CASQVGMTAPGTR (UniProt Q99439)”, for which the “probe-labelled cysteine peptide fold change” value was -0.0958 (10 µM) and -0.449 (50 µM).

For the target “CTNND1_O60716_618_YQEAAPNVANNTGPHAASCFGAK (UniProt O60716)”, the “probe-labelled cysteine peptide fold change” value runs as follows: (10 µM) -0.274; (50 µM) -0.78.

Regarding “COA7_Q96BR5_187_ACDLGHIWACANASR (UniProt Q96BR5)”, the “probe-labelled cysteine peptide fold change” value reads like this: (10 µM) 0.0578; (50 µM) 0.0556.

Turning to “DBR1_Q9UK59_36_RGPGPVDLLLCCGDFQAVR (UniProt Q9UK59)”, the “probe-labelled cysteine peptide fold change” value was 0.0792 (10 µM) and -0.183 (50 µM).

For “DCAF13_Q9NV06_215_FNPIETFLLGSCASDR (UniProt Q9NV06)”, the “probe-labelled cysteine peptide fold change” value by setting is: (10 µM) 0.105; (50 µM) -0.0461.

Regarding “COMT_P21964_241_GSSCFECTHYQSFLEYR (UniProt P21964)”, the “probe-labelled cysteine peptide fold change” value is 0.0648 (10 µM) and -0.0597 (50 µM).

In the case of “CMTM3_Q96MX0_38_AFLCSLK (UniProt Q96MX0)”, the “probe-labelled cysteine peptide fold change” value (10 µM) was -0.91 and the “probe-labelled cysteine peptide fold change” value (50 µM) is -3.05.

As for “CRYZ_Q08257_45_VHACGVNPVETYIR (UniProt Q08257)”, the “probe-labelled cysteine peptide fold change” value is 0.0503 (10 µM) and -0.01 (50 µM).

Take “DDAH2_O95865_11_CSHALIR (UniProt O95865)”: the “probe-labelled cysteine peptide fold change” value amounted to 0.0326 (10 µM) and 0.0102 (50 µM).

Regarding “CRIP2_P52943_150_DWHRPCLR (UniProt P52943)”, the “probe-labelled cysteine peptide fold change” value runs as follows: (10 µM) 0.923; (50 µM) 1.04.

Turning to “DGKE_P52429_167_TVHDECMK (UniProt P52429)”, the “probe-labelled cysteine peptide fold change” value was -0.082 (10 µM) and -0.168 (50 µM).

Regarding “CNOT4_O95628_175_AIQCVNNVVVDGR (UniProt O95628)”, the “probe-labelled cysteine peptide fold change” value by setting is: (10 µM) -0.0308; (50 µM) -0.303.

For the target “CUL9_Q8IWT3_76_AEHILMWLSAPEVYANCPGLLGER (UniProt Q8IWT3)”, the “probe-labelled cysteine peptide fold change” value by setting is: (10 µM) 0.0237; (50 µM) -0.0123.

As to “CSRP1_P21291_25_TVYFAEEVQCEGNSFHK (UniProt P21291)”, the “probe-labelled cysteine peptide fold change” value reads like this: (10 µM) 2.29e-05; (50 µM) -0.0826.
